Consider nine compounds from PubChem BioAssay (EPA / NIEHS).

In assay [1] the target is Luciferin 4-monooxygenase (Photinus pyralis) (UniProt P08659). Put plainly: CCTE_Simmons_QuantiLum_inhib_2: CCTE's Firefly Luciferase Inhibition Assay, Simmons Lab (AID 2283767).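 For AC50: potency for inhibitors that lower luciferase luminescence relative to DMSO.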 An outline of the steps:
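Eight test concentrations, 5 nM up to 87.5 uM final, preincubated 30min at 37C in the dark with purified luciferase (0.5% DMSO final). Detection reagent (150uM D-luciferin, 147uM dATP, 75uM CoA, pH 7.8) injected per well before kinetic luminescence read; three replicates.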

Assay [2] concerns zebrafish Androgen Receptor (AR), gene 100005148. Kind of assay: ATG_zfAR_XSP1: Attagene TRANS-FACTORIAL Multi-Species (XSP1) HepG2 Assay for zebrafish Androgen Receptor (AR) (AID 2283771). The method in brief:
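Gain-of-signal versus DMSO was measured as reporter transcripts quantified by RT-PCR, fluorescent labelling and capillary electrophoresis after 24 h chemical exposure. The cells were HepG2 expressing a chimeric zebrafish AR-GAL4, co-stimulated with 3 nM 6-alpha-fluorotestosterone.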

Assay [3] concerns the target zebrafish Estrogen Receptor (ESR1), esr1 (gene 259252) (UniProt P57717). Kind of assay: ATG_zfER1_XSP1: Attagene TRANS-FACTORIAL Multi-Species (XSP1) HepG2 Assay for zebrafish Estrogen Receptor (ESR1) (AID 2283772). The method in brief: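 HepG2 cells transiently transfected with a GAL4-UAS reporter and chimeric zebrafish ER-Gal4, dosed 24 h with 3 nM 6-alpha-fluorotestosterone present. Reporter mRNA measured by RT-PCR and capillary electrophoresis; gain of signal versus DMSO.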

Assay [4] relates to zebrafish Estrogen Receptor (ESR2B), gene 317733. Put plainly: ATG_zfER2b_XSP1: Attagene TRANS-FACTORIAL Multi-Species (XSP1) HepG2 Assay for zebrafish Estrogen Receptor (ESR2B) (AID 2283773). An outline of the steps: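 Medium contained 3 nM 6-alpha-fluorotestosterone. Reporter mRNA induction by exogenous zebrafish ER2b-Gal4 chimera was read 24 h post-dose in transiently transfected HepG2 cells, using RT-PCR, fluorescent labelling, HpaI digestion and capillary electrophoresis.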

The test system of assay [5] is frog Estrogen Receptor (ESR2), gene 100174814. Kind of assay: ATG_frER2_XSP1: Attagene TRANS-FACTORIAL Multi-Species (XSP1) HepG2 Assay for frog Estrogen Receptor (ESR2) (AID 2283774). An outline of the steps:
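Reporter mRNA from a multiplexed TRANS system, measured by RT-PCR with fluorescent labelling and capillary electrophoresis, 24 hours after chemical exposure. Human HepG2 liver cells carried exogenous frog ER-Gal4 chimera; medium included 3 nM 6-alpha-fluorotestosterone; increases versus DMSO analysed.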

The nature of assay [6]: ACEA_AR_agonist_AUC_viability: ACEA Biosciences xCELLigence Real-Time Cell Analysis on Androgen Receptor Agonism for Viability (AID 2283775).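 For AC50: viability read 80 hours after compound addition.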 The method in brief:
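22Rv1 cells; impedance growth kinetics; 8-pt 1:4 dilutions from 100 uM top final, ≤0.5% DMSO; n = 2; 80 h read; AUC viability, loss-of-signal vs DMSO.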

Assay [7] can be described thus: ACEA_AR_antagonist_AUC_viability: ACEA Biosciences xCELLigence Real-Time Cell Analysis on Androgen Receptor Antagonism for Viability (AID 2283776).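 Note: 22Rv1 human prostate cancer cells growing on impedance electrode plates; hits lower the growth signal relative to DMSO meaning cytotoxicity.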 The method in brief: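 Impedance read-out (RT-CES): area under growth curve at 80 h post-dose, loss of signal scored vs DMSO baseline. 22Rv1 cells; 8-pt 1:4 series, top 100 uM final, ≤0.5% DMSO; biological duplicate.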

For assay [8], the target named is chicken Estrogen Receptor (ESR1), ESR1 (gene 396099) (UniProt P06212). Kind of assay: ATG_chERa_XSP1: Attagene TRANS-FACTORIAL Multi-Species (XSP1) HepG2 Assay for chicken Estrogen Receptor (ESR1) (AID 2283779). The method in brief: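 Trans-activation of an exogenous chicken ERα–Gal4 chimera read as reporter transcript (RT-PCR, fluorescent labeling, capillary electrophoresis) after 24 h compound exposure of transfected HepG2; medium held 3 nM 6-alpha-fluorotestosterone. Positive-direction fit against DMSO.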
Chain of chicken Estrogen Receptor (ESR1), ESR1 (gene 396099) (P06212 whole entry, looked up, the tested form may be a part): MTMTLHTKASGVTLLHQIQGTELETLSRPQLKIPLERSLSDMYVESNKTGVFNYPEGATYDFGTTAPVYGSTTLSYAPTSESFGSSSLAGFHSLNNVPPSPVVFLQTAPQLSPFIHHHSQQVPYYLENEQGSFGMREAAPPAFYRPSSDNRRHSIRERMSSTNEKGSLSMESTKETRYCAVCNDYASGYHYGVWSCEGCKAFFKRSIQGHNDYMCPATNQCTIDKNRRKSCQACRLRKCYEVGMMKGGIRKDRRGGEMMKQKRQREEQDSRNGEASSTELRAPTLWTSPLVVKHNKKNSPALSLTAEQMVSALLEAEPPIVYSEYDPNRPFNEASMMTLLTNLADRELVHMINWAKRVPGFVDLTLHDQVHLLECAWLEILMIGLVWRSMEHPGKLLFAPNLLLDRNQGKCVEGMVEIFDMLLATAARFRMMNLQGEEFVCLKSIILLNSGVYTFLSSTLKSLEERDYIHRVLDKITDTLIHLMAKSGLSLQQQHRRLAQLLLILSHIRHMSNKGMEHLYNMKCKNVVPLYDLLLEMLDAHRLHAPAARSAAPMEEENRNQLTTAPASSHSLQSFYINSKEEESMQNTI

Assay [9] can be described thus: ACEA_ER_AUC_viability: ACEA Biosciences xCELLigence Real-Time Cell Analysis on Estrogen Receptor Agonism for Viability (AID 2283782).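 Note: hit means loss of impedance signal meaning reduced cell growth or viability.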 An outline of the steps:
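Viability endpoint: reduced impedance area under the curve relative to DMSO, recorded by real-time electrode sensing over ~80 h of continuous exposure. Duplicate plates of T47D in hormone-depleted medium; eight concentrations, 1:4 dilutions, 100 uM maximum.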

For assay [10], the target named is GAL4 Transcription Factor (Internal Marker), GAL4 (gene 855828) (UniProt P04386). Put plainly: ATG_GAL4_XSP1: Attagene TRANS-FACTORIAL Multi-Species (XSP1) HepG2 Assay for GAL4 Transcription Factor (Internal Marker) (AID 2283789). The method in brief: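 This background-control endpoint measures GAL4-driven reporter mRNA via RT-PCR and capillary electrophoresis of labelled fragments. Transiently transfected HepG2 cells were treated 24 h, with 3 nM 6-alpha-fluorotestosterone included, and gain-of-signal was fitted against DMSO.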
Chain of GAL4 Transcription Factor (Internal Marker), GAL4 (gene 855828) (P04386 whole entry, looked up, the tested form may be a part): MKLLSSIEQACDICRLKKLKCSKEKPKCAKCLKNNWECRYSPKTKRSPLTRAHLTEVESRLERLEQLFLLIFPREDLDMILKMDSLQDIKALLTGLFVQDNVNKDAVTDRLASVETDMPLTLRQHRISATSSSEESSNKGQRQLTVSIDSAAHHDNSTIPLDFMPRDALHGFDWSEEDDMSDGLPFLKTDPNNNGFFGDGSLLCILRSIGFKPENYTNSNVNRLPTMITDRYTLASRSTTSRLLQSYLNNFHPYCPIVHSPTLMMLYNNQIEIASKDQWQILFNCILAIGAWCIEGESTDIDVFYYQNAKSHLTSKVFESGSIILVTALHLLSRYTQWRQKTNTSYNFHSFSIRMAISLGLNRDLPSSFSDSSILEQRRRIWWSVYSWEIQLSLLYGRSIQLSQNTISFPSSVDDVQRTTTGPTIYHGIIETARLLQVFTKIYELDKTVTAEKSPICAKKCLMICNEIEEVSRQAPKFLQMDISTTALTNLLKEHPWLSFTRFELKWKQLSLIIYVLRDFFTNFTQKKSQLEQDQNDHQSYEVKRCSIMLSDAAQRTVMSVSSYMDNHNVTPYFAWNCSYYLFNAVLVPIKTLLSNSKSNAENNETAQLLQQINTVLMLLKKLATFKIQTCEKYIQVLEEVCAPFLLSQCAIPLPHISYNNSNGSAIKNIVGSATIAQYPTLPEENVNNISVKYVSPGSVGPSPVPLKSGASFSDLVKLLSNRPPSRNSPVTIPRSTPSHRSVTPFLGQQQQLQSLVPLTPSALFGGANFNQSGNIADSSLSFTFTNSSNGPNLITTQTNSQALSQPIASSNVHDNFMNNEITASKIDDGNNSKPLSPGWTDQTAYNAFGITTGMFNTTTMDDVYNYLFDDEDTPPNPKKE

Assay [11] has as its system frog Estrogen Receptor (ESR1), gene 398734. Kind of assay: ATG_frER1_XSP1: Attagene TRANS-FACTORIAL Multi-Species (XSP1) HepG2 Assay for frog Estrogen Receptor (ESR1) (AID 2283777). An outline of the steps: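 HepG2 cells transiently transfected with GAL4-UAS reporter units and frog ER–Gal4 chimera were dosed for 24 h with 3 nM 6-alpha-fluorotestosterone present. Reporter mRNA was measured by RT-PCR and capillary electrophoresis; gain of signal fitted versus DMSO.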

Assay [12] has as its system zebrafish Estrogen Receptor (ESR2A), gene 317734. Put plainly: ATG_zfER2a_XSP1: Attagene TRANS-FACTORIAL Multi-Species (XSP1) HepG2 Assay for zebrafish Estrogen Receptor (ESR2A) (AID 2283778). An outline of the steps: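 Reporter transcripts were quantified by RT-PCR, 6-FAM labelling, HpaI digestion and capillary electrophoresis after 24 h dosing. The cells were HepG2 transiently carrying a zebrafish ER2a–Gal4 construct plus multiplexed UAS reporters; medium contained 3 nM 6-alpha-fluorotestosterone.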

Assay [13] has as its system turtle Estrogen Receptor (ESR1), gene 101933533. Put plainly: ATG_trERa_XSP1: Attagene TRANS-FACTORIAL Multi-Species (XSP1) HepG2 Assay for turtle Estrogen Receptor (ESR1) (AID 2283781). The method in brief: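 Transactivation measured 24 h post-dose as reporter mRNA (RT-PCR, fluorescent capillary electrophoresis) from an NR-Gal4 turtle ER construct in HepG2. Medium included 3 nM 6-alpha-fluorotestosterone; increase over DMSO fitted.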

Assay [14] has as its target Estrogen receptor beta (Homo sapiens) (UniProt Q92731). Put plainly: ATG_hERb_XSP1: Attagene TRANS-FACTORIAL Multi-Species (XSP1) HepG2 Assay for human Estrogen Receptor (ESR2) (AID 2283788). The method in brief: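 HepG2 cells transiently transfected with multiplexed GAL4-UAS reporter units carrying chimeric human ERβ-Gal4; 24 h compound exposure with 3 nM 6-alpha-fluorotestosterone present. Reporter mRNA quantified by RT-PCR, FAM labelling and capillary electrophoresis; gain-of-signal fitted versus DMSO.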

Assay [15] in a line: ATG_M_06_XSP1: Attagene TRANS-FACTORIAL Multi-Species (XSP1) HepG2 Assay for M06 Transcription Factor (Internal Marker) (AID 2283790). The method in brief:
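This background-control readout tracks M06 reporter mRNA, measured by RT-PCR and capillary electrophoresis. HepG2 cells transiently carrying the GAL4-UAS reporter panel were dosed for 24 h with 3 nM 6-alpha-fluorotestosterone added for partial AR stimulation; increases were scored relative to DMSO.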

A short description of assay [16]: STM_H9_NormalizedViability: Cytotoxicity Assessment at 120 hours in the Stemina devTOX quickPredict H9 human embryonic stem cell (hESC)-based Assay (AID 2283784). The method in brief:
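Viability endpoint: background-corrected CellTiter-Fluor RFU expressed relative to the 0.1% DMSO mean on each plate. Undifferentiated H9 cells were treated with daily re-dosing and media change, and loss of signal was fitted.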

Assay [17] deals with AR (gene 367) (UniProt P10275). Kind of assay: ACEA_AR_antagonist_80hr: ACEA Biosciences xCELLigence Real-Time Cell Analysis on Androgen Receptor Antagonism for Proliferation (AID 2283787).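 Note: 22Rv1 human prostate cancer cells with growth followed by electrical impedance; hits lower the impedance growth signal relative to DMSO.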 The method in brief: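 Impedance-based real-time growth of 22Rv1 prostate cells, read 80 h after dosing. Eight concentrations, 1:4 series, top 100 uM final (0.5% DMSO), n = 2; signal decrease scored against DMSO.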
Chain of AR (gene 367) (P10275 whole entry, looked up): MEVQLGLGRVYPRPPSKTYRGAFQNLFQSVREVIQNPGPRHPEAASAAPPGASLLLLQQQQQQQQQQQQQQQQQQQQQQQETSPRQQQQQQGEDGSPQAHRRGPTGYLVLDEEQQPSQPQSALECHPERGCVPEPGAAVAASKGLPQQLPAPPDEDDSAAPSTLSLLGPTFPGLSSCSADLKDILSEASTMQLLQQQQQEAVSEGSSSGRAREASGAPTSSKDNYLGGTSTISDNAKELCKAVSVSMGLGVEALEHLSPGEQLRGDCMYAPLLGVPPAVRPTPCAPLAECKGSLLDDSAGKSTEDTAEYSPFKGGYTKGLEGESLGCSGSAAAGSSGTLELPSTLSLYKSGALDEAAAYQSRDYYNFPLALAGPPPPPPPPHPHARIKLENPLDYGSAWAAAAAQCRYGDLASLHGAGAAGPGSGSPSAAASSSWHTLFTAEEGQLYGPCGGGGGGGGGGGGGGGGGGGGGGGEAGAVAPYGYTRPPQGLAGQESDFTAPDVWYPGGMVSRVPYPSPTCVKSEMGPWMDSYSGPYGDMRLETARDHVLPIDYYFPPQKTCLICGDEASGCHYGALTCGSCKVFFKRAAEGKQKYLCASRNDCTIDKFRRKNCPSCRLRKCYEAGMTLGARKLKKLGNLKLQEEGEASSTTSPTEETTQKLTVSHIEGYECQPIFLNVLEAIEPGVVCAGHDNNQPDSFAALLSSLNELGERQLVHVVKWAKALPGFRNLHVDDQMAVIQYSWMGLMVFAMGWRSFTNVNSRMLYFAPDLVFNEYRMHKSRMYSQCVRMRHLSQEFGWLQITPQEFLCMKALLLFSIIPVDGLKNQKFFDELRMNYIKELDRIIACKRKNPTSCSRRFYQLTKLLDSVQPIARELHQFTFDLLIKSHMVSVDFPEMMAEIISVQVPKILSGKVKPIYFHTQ

Assay [18] deals with AR (gene 367) (UniProt P10275). Kind of assay: ACEA_AR_agonist_80hr: ACEA Biosciences xCELLigence Real-Time Cell Analysis on Androgen Receptor Agonism for Proliferation (AID 2283783).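 Note: hits increase impedance growth signal above DMSO baseline.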 An outline of the steps:
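Eight concentrations, 1:4 serial dilution from a 100 uM final top, in biological duplicate. Impedance-based real-time growth of 22Rv1 cells after overnight baseline, recorded hourly and read at 80 hours. Controls: testosterone, MG132, assay media.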

Inconclusive results are not listed. Activity calls are given as the source filed them. Rule for the calls: active = hit-call score of the fitted dose curve at least 0.9, where 1 is the maximum; inconclusive = response in the unintended direction; inactive = score below 0.9.

Chain of Luciferin 4-monooxygenase (Photinus pyralis) (P08659 whole entry, looked up): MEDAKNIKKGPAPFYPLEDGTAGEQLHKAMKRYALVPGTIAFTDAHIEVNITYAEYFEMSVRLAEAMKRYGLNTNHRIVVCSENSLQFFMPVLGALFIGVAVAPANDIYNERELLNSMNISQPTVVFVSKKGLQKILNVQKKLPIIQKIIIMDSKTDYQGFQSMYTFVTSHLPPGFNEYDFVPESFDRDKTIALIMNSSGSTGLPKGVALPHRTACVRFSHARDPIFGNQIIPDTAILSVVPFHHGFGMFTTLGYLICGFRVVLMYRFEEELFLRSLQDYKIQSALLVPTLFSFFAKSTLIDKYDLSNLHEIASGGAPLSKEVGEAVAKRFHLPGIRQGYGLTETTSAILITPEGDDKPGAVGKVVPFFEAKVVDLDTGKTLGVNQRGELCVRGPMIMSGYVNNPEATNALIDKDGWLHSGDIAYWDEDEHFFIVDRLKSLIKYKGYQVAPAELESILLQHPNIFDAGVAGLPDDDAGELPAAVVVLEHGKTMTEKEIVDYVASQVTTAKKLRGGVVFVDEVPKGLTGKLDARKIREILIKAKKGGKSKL
Chain of zebrafish Estrogen Receptor (ESR1), esr1 (gene 259252) (P57717 whole entry, looked up, the tested form may be a part): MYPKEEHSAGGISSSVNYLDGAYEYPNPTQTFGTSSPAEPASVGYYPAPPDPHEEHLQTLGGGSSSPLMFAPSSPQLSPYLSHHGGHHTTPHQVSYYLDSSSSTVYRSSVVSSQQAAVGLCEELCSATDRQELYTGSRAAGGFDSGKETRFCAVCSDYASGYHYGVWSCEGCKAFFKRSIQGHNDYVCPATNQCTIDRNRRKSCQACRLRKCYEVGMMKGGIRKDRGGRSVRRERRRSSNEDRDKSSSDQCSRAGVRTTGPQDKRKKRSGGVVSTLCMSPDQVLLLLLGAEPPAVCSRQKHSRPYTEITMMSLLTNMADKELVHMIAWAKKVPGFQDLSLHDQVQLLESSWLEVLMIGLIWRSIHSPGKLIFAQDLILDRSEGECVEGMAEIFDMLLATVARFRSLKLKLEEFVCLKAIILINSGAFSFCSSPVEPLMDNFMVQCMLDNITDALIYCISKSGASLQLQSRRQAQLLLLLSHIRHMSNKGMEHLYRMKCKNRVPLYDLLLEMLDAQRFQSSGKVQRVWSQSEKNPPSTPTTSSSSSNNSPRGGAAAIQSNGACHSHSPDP
Chain of Estrogen receptor beta (Homo sapiens) (Q92731 whole entry, looked up, the tested form may be a part): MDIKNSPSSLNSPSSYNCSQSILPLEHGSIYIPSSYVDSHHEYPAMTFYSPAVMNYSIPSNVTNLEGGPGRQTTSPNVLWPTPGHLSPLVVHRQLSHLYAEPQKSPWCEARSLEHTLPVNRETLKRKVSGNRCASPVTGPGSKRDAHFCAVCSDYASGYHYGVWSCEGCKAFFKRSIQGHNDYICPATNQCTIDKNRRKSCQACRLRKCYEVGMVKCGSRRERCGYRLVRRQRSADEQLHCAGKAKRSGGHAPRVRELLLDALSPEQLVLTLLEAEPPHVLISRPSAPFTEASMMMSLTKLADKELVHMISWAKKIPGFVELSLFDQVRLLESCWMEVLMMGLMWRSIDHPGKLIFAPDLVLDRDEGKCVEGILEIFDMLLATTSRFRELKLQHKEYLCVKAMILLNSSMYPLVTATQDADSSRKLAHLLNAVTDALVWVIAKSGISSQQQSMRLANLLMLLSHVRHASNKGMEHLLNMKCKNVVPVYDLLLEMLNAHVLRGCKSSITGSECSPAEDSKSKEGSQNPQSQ

Usually AC50 stands for the concentration at which the activity in the assay is half-maximal. On to `CCCOCC(=Nc1ccc(Cl)cc1C(F)(F)F)n1ccnc1`, for which the concentration at half-maximal activity (AC50) in assay [1] is 36.8 µM (active); in assay [5] it was 2.94 µM (active); in [6], 22.7 µM (active); in assay [7] it was 6 µM (active); in assay [9], 23.1 µM (active). For the same compound, the call in [2], in assay [3], in [4], in [8] and in [10] was inactive.
For the compound `CCc1cccc(C)c1N(C(=O)CCl)C(C)COC` (stereo not given), the outcome in assay [2], in assay [3], in [6], in [7], in assay [12] and in assay [9] was inactive. The call in assay [15] was inactive. The AC50 in assay [4] is 35.8 µM (active); in assay [5] it was 48.9 µM (active); in [11], 3.42 µM (active); in assay [8], 9.46 µM (active); in [13], 17.4 µM (active); in assay [14], 4.14 µM (active).
For `CCOP(=S)(OCC)Oc1ccc2c(C)c(Cl)c(=O)oc2c1`, the outcome in assay [1], in [6], in assay [11], in [12], in [8] and in assay [13] was inactive. Moreover, the outcome in assay [14] and in assay [15] was inactive. The AC50 in assay [4] is 44.6 µM (active); in assay [5] it was 34.6 µM (active); in assay [7], 31 µM (active).
Consider `O=c1ccc(=O)[nH][nH]1`, for which the compound was classed as inactive in assay [1] and in assay [9].
On to `CN(C)NC(=O)CCC(=O)O`, for which the compound was called inactive in assay [6], in assay [7] and in assay [9].
`CCOP(=S)(OCC)Oc1cc(C)nc(C(C)C)n1`: the result in assay [1], in assay [6] and in assay [7] was inactive. Moreover, the AC50 in [9] was 82 µM (active); in assay [16], 87.1 µM (active).
With `CC1(C(=O)Nc2ccc(O)c(Cl)c2Cl)CCCCC1`, the compound was classed as inactive in assay [1]. For the same compound, the AC50 in assay [6] was 64.9 µM (active); in [7], 50 µM (active).
Turning to `CCCSP(=O)(OCC)SCCC`, the outcome in [1] and in assay [6] was inactive. Moreover, the AC50 is 28.8 µM (active) in [7] and 34 µM (active) with AR (gene 367) [17].
Regarding `CC(C)=CC1C(C(=O)OCN2C(=O)C3=C(CCCC3)C2=O)C1(C)C` (stereo not given), the values for the AC50 (in [6]; in assay [7]; in the assay with AR (gene 367) [17]) were 44 µM (active), 48.1 µM (active) and 69.8 µM (active), respectively. Further, in the assay with AR (gene 367) [18], the result was inactive.
